About 83,000 compounds went through this panel and 20% of them were active in at least one assay; those are over-represented in the sample as a whole.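 48-hour exposure, single concentration, 96-well plates; percent growth endpoint where 0 means no net growth. Active: below 10.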 A number with no mark means an inactive call. Active and inactive are the calls of the source.
test system: HL-60(TB) leukemia; experiment: NCI-60 one-dose screen, 48 h (100 = growth as untreated, 0 = no growth, -100 = all killed); details: 10 µM unless noted

Compound | growth
CC(C)c1ccc(C(=O)OC(=O)c2ccc(C(C)C)cc2)cc1 | 51.3%
COc1ccc(/C=C/c2nc3ccccc3c(=O)n2-c2ccc(C#Cc3ccc(C(C)(C)C)cc3)cc2C)c(OC)c1 | 67.4%
CCCCSc1ncnc2c1ncn2C1CCCCO1 (stereo not given) | 90.4%
COc1ccc(-c2[nH]c3ccc(OC)cc3c2C=C(C#N)C#N)cc1 | -43.1% (active)
O=C1c2cccc3cccc(c23)C(=O)N1CCCCCN1CCN(CCCCCOc2ccc(-c3nc4ccc(N5CCOCC5)cc4[nH]3)cc2)CC1 | 3.01% (active)
Cc1ccc(C(=O)Nc2ccc(CN3CCN(C)CC3)c(C(F)(F)F)c2)cc1C#Cc1cnc(N)c2ccc(F)cc12 | -25.4% (active)
Cc1ccc(-c2cn3cc([N+](=O)[O-])ccc3n2)cc1 | 47.7%
O=C1C[C@H](N2C(=O)c3ccccc3S2(=O)=O)C2CO[C@@H]1O2 | 106%
O=C(CBr)c1ccc(OC(=O)c2ccccc2)cc1 | 95.5%
COc1ccc(OC)c(C2OC(c3ccc4ccccc4c3O)=NN2C(C)=O)c1 (stereo not given) | 19%
C=C1CC[C@@]2(C#N)[C@H]3[C@H](CC[C@@H]2C)[C@@H](C)C[C@@H](CC(C)(C)C#N)[C@H]13 | 21.8%
CC1(C)CC[C@]2(C(=O)Nc3ccccn3)CC[C@]3(C)C(=CC[C@@H]4[C@@]5(C)C/C(=C/c6ccncc6)C(=O)C(C)(C)[C@@H]5CC[C@]43C)[C@@H]2C1 | -0.971% (active)
CCOC(=O)Nc1nn[nH]n1 | 47.7%
COc1ccc(C(C)c2cc(OC)c(OC)c(OC)c2)cc1 (stereo not given) | -15.6% (active)
S=C=Nc1ccc2ccccc2c1 | 91.7%
COc1ccc(/C=C(/C(=O)N2CCN(c3ccc(C)cc3)CC2)c2cc(OC)c(OC)c(OC)c2)cc1N | -24.2% (active)
NC(=S)N/N=C/c1ncccc1O | -23.2% (active)
CCCCCc1cc[n+](CC(=O)c2ccc(Cl)cc2)cc1 | 94%
N=C(N)c1ccc(-c2ccc(-c3ccc(Cl)c(Cl)c3)s2)nc1 | -43.9% (active)
c1ccc(-c2cn3nc(-c4c[nH]c5ccccc45)sc3n2)cc1 | 95.1%

Compound | growth
COc1cccc(C(=O)NNc2nc(Cl)nc(N3CCN(C(c4ccccc4)c4ccccc4)CC3)n2)c1 | 0.787% (active)
COc1cc(C(=O)Nc2ccc(-c3nc4ccccc4[nH]3)cc2)cc(OC)c1OC | 41.9%
c1cncc(-c2nc3ccccc3[nH]2)c1 | 94.8%
O=C1CC(c2ccc3c(c2)OCO3)c2ncn(-c3ccc(Cl)cc3)c2N1 (stereo not given) | -9.97% (active)
CN1C2CCC1/C(=C\c1ccc(Cl)cc1)C1=C2[C@@H](c2ccc(Cl)cc2)C(C#N)=C(N)O1 (stereo not given in full) | 81.8%
CN1CCCc2cc(/C=C3\SC(=S)N(C(Cc4ccc(O)cc4)C(=O)O)C3=O)ccc21 (stereo not given) | 99.9%
COc1cccc(/C=C2\COc3ccc(O)cc3C2=O)c1OC | -14.5% (active)
Cn1cc(-c2csc(-c3c[nH]c4ncccc34)n2)c2cc(Br)cnc21 | 87.6%
COc1cccc(CCNc2ncnc3c2ncn3Cc2nnc3c4ccccc4c(Cl)nn23)c1 | 57.5%
COc1ccc(NC(=O)CSc2nc(C)c(C(C)=O)n2-c2ccc([N+](=O)[O-])cc2)cc1 | 121%
COc1ccc(CC(C)=C(c2ccc(OCCN(C)C)cc2)c2ccc(OCCN(C)C)cc2)cc1 | 41.3%
CCN(CC)CCNc1ccc(CO)c2sc3ccccc3c(=O)c12 | 60.8%
c1ccc(-c2nnc(-c3c[nH]c4ncccc34)s2)cc1 | 98.4%
O=C(CSc1nc2ccc([N+](=O)[O-])cc2[nH]1)Nc1ccc([N+](=O)[O-])cc1 | 12.7%
Oc1c(I)cc(I)cc1CNCc1ccccn1 | 20.2%
COc1ccc(-c2nc3sc(-c4ccccc4)cn3n2)cc1 | 67.4%
N=C(N)c1ccc(-c2ccc(-c3cccs3)o2)cc1 | -28.5% (active)
CC(=O)Nc1c(C(=O)Nc2ccccc2)sc2nc3c(cc12)C(OC(C)=O)CCC3 (stereo not given) | 18.6%
COc1ccc(/C=C(\C#N)n2nnc3ccccc32)cc1 | -13% (active)
COC(=O)C1(C)COP(=O)(Nc2ccc(OC)cc2)OC1 (stereo not given) | 94.7%

— PubChem BioAssay (NCI)
